This passage reports growth results from PubChem BioAssay (NCI).

About 83,000 compounds went through this panel and 20% of them were active in at least one assay; those are over-represented in the sample as a whole.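 Step 1: grow cells in 96-well plates. Step 2: add test compound at a single concentration. Step 3: incubate 48 h. Step 4: record percent growth.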 The source made the active and inactive calls.

The subject of the experiment is NCI-H460 lung. As to the kind of experiment: NCI-60 one-dose screen, 48 h (100 = growth as untreated, 0 = no growth, -100 = all killed). Conditions: 10 µM unless noted. How it is done:
Growth inhibition of the NCI-H460 human Non-Small Cell Lung tumor cell line is measured as a screen for anti-cancer activity. Cells are grown in 96 well plates and exposed to the test compound for 48 hours. Compounds are tested at a single concentration, which is 10^-5 M for most compounds. The reported endpoint is percent growth (GI% or GIPRCNT), where numbers from 0 - 100% represent growth inhibition, and numbers from -100% - 0 represent cell death. For example, a value of 40 represents 60% growth inhibition. A value of 0 means no net growth occurred over the course of the experiment. A value of -40 indicates 40% of cells at the beginning of the experiment died by the end of the experiment. A value of -100 means all cells are dead at the end of the experiment.
NCI-60 Human Tumor Cell Lines Screen was performed using the standard one-dose NCI protocol, which is described in more detail at https://dtp.cancer.gov/discovery_development/nci-60/default.htm.
Compounds with GIPRCNT values below 10 were considered active. Activity score was based on GIPRCNT using the following formula: […]
Score is 0 for GIPRCNT values of 100 or above, 50 for GIPRCNT values of 0, and 100 for GIPRCNT values of -100.
Turning to `C[C@]12C[C@H]1CC[C@]1(C)[C@@H]2CC[C@@]23C[C@H](CC[C@H]21)[C@@](O)(CO)C3`, the growth is 94.3% (inactive).
To `CCN(CC)CCSCCCNc1c(C)cnc2cc(Cl)ccc12` belongs 96.8% (inactive); to `COc1ccc(-c2ncc(-c3ccccc3)[nH]2)cc1OC`, 112% (inactive); to `Cc1c2c(cc[n+]1Cc1ccccc1)c1ccc(OCc3ccccc3)cc1n2Cc1ccccc1`, -87.5% (active).
To `Cc1c(C2=CCCCC2)c2ccccn2c1C(=O)c1cccc(S(=O)(=O)N2CCOCC2)c1` belongs 92.7% (inactive).
In the case of `C(=N\Nc1ncc(-c2cc3cc4c(cc3o2)OCO4)s1)/c1c[nH]c2ccccc12`, the growth is -27.2% (active).
For `Cc1ccc(/C=C/C(=O)c2ccc(N)cc2)c(C)c1`, the growth was 97.2% (inactive).
`CCCCCCCCCCCCC1CCC/C=C\CCC(=O)O1` (stereo not given): the growth is 104% (inactive).
Regarding `C=C(C)[C@H]1CC/C(C)=C/CC[C@]2(C)O[C@H]2CC/C(COC(=O)[C@@H](OC(C)=O)[C@H](NC(=O)c2ccccc2)c2ccccc2)=C\[C@@H]1O`, the growth is 89% (inactive).
To `C#Cc1cccc(NC(=O)Nc2cccc(N=C=S)c2)c1` belongs 112% [8.25 µM] (inactive); to `COc1ccc(C2=NN(C(C)=O)C(c3cn(Cc4ccc(Cl)cc4)c4ccccc34)C2)cc1` (stereo not given), 86.9% (inactive).
Consider `CC(C)(C)CC(C)(C)Nc1c(-c2ccc(C(F)(F)F)cc2)nc2cnccn12`, for which the growth is 89.5% (inactive).
On to `O=C1OC(=O)C2C1CC=CC2c1ccccc1` (stereo not given), for which the growth was 75.5% (inactive).
To `Cc1c([N+](=O)[O-])cc(C(C)(C)C)cc1[N+](=O)[O-]` belongs 102% (inactive); to `COc1cc(/C=C/C(=O)c2c(C)oc3nc[nH]c(=O)c23)ccc1O`, 103% (inactive); to `O=C(N/N=C/c1cccnc1)c1ccccc1Nc1cccc(C(F)(F)F)c1`, 102% (inactive).
Turning to `COc1c(Cl)cc(Cl)c2ccc(C=C3C(=O)NC(=S)NC3=O)nc12`, the growth was 103% (inactive).
To `c1ccc(CCSc2ncnc3nc[nH]c23)cc1` belongs 82% (inactive); to `CC(=O)N1c2ccccc2NC2=C(C(=O)N(Cc3ccccc3)C2(C)C)C1c1ccco1` (stereo not given), 4.83% (active); to `COc1ccc(C(=O)c2cc3c(N)c(C(=O)Nc4cccc(Cl)c4C)sc3nc2C)cc1`, 6.21% (active).
In the case of `COc1cc2oc(-c3cccc(C(=O)Nc4ccc(Cl)cc4)c3)cc(=O)c2c(OC)c1OC`, the growth was 20.1% (inactive).
For the compound `C=C1C(=O)O[C@H]2[C@H]1CC/C(CNC(=O)/C=C/c1ccc(Br)cc1)=C\CC[C@@]1(C)O[C@@H]21`, the growth was 4.75% (active).
For `CC(=O)c1c(-c2ccc(OC(F)(F)F)cc2)nc2ccccn12`, the growth is 103% (inactive).
Regarding `CC(C)C1C2=C(NCCN1C(=O)Cc1ccccc1)C(C)(C)N(Cc1ccccc1)C2=O` (stereo not given), the growth was 104% (inactive).
To `O=C1/C(=C\c2cn(Cc3ccccc3)c3ccc(Br)cc23)c2ccccc2N1c1c(Cl)cccc1Cl` belongs 107% (inactive); to `COc1cc(-c2cc(=O)oc3cc(O)ccc23)c(OC)c2c1OCO2`, 88.9% (inactive).
To `CN1C(=O)N(C)[C@H]2NC(NN)=N[C@H]21` belongs 103% (inactive); to `CCCCCCOc1ccc(C(=N)N(CCCC)CCCC)c2ccccc12`, -57.7% (active).
To `Nc1ncc(C#Cc2cncc(NC(=O)c3cccc(C(F)(F)F)c3)c2)c2cccnc12` belongs 12.3% (inactive); to `Cc1cn(-c2cc(C(=O)Nc3cccc(C#Cc4cccc5[nH]nc(N)c45)c3)cc(C(F)(F)F)c2)cn1`, 40.6% (inactive); to `C#Cc1cccc(NC(=O)Nc2ccc(NC(=O)CCl)cc2)c1`, -23.9% [8.25 µM] (active).
As for `COc1cccc(CNCCN2C(=O)c3ccc4c5c(ccc(c35)C2=O)C(=O)N(CCNCc2cccc(OC)c2)C4=O)c1`, the growth was 46.8% (inactive).
To `C=CCn1c(SCC(=O)Nc2ccc(C(=O)/C=C/c3cc(OC)c(OC)c(OC)c3)cc2)nnc1-c1cc(OC)c(OC)c(OC)c1` belongs 31.4% (inactive); to `CCOC(=O)N1CCN(CCCCl)CC1`, 105% (inactive).
As for `Cc1nc2sc(C(=O)Nc3ccccc3)c(N)c2cc1C(=O)c1ccc(C(F)(F)F)cc1`, the growth is 70.2% (inactive).
Consider `O=C(N/N=C/c1ccncc1)c1ccccc1Nc1cccc(C(F)(F)F)c1`, for which the growth is 103% (inactive).
For `Fc1ccc(C2CC(c3cccc(Nc4ccncc4)c3)=NN2c2ccccc2)cc1` (stereo not given) the value was -41.9% (active); for `CN1C(=O)N(C)C2NC(N/N=C/c3ccccc3)=NC21` (stereo not given), 103% (inactive).
On to `CN1CCN(Cc2ccc(NC(=O)c3cncc(C#Cc4cnccc4C(F)(F)F)c3)cc2C(F)(F)F)CC1`, for which the growth is 71.6% (inactive).
As for `O=C(O)C(/C=C/c1ccco1)=N\Nc1nc(-c2ccc(Cl)cc2)cs1`, the growth was 37.6% (inactive).
